Measurements reported in PubChem BioAssay (EPA / NIEHS).
Inconclusive results are not listed. Active and inactive are the calls of the source. The calls were made as follows, unless noted: active = hit-call score of the fitted dose curve at least 0.9, where 1 is the maximum; inconclusive = response in the unintended direction; inactive = score below 0.9.

Assays:
[1] = target: T1, Thyroid hormone receptor alpha (Rattus norvegicus) + Thyroid hormone receptor beta (Rattus norvegicus) (UniProt P18113+P63059); assay: TOX21_TR_LUC_GH3_Antagonist_Followup: Tox21 GH3 Thyroid Hormone Receptor Antagonism Luciferase Follow-Up Assay (AID 2283942)
In short: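 Rat pituitary GH3 cells with a TRα/TRβ-driven luciferase reporter, 5 h attachment, then 15 concentrations (92 uM to 5nM final) plus 1.0 nM T3 agonist, 24 h at 37C/5% CO2. ONE-Glo luminescence; signal change fitted against DMSO baseline.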

THRB (gene 7068) [2] = target: THRB (gene 7068) (UniProt P10828); assay: TOX21_TRB_BLA_Antagonist_Followup_ratio: Tox21 Thyroid Hormone Receptor beta Antagonism Beta-lactamase (BLA) Follow-Up Assay, Ratio (AID 2283958)
In short: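 HEK293T cells with a GAL4-TRb LBD fusion and UAS-bla reporter, 3,000 cells/well in phenol red-free DMEM with 2% charcoal-stripped FBS. Exposed 18 h at 37C to 11 concentrations in triplicate; CCF4 460:530 nm ratio after 2 h, DMSO-referenced.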

THRA (gene 7067) [3] = target: THRA (gene 7067) (UniProt P10827); assay: TOX21_TRA_COA_Agonist_Followup_ratio: Tox21 Thyroid Hormone Receptor alpha Agonism through Coactivator Recruitment Follow-Up Assay, Ratio (AID 2283948; active = hit-call score of the fitted dose curve at least 0.9, where 1 is the maximum; inactive = score below 0.9)
In short: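 Cell-free TR-FRET coactivator recruitment: GST-tagged TRα LBD (2.5 nM) with 0.10% BSA was incubated with compound, then fluorescein-SRC-2 peptide (200 nM) and Tb-anti-GST antibody (2 nM) added. 520:495 nm ratio normalized to DMSO (0%) and T3 (100%).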

THRB (gene 7068) [4] = target: THRB (gene 7068) (UniProt P10828); assay: TOX21_TRB_BLA_Agonist_Followup_ratio: Tox21 Thyroid Hormone Receptor beta Agonism Beta-lactamase (BLA) Follow-Up Assay, Ratio (AID 2283954)
In short: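 Human TRβ LBD–GAL4 DBD fusion in GeneBLAzer UAS-bla HEK293T cells; 11 concentrations in triplicate, 18 h at 37°C/5% CO2, T3 as agonist control. CCF4-AM substrate 2 h at room temperature; 460:530 nm ratio fitted for gain of signal versus DMSO.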

[5] = TOX21_TRB_BLA_Agonist_Followup_viability: Viability Assessment in the Tox21 Thyroid Hormone Receptor beta Agonism Beta-lactamase (BLA) Follow-Up Assay (AID 2283956)
In short: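 TRb-bla HEK293T cells (GAL4-DBD/human TRb LBD) in 2% charcoal-stripped FBS medium were exposed 18 h at 37C to 11 concentrations in triplicate. CellTiter-Glo ATP luminescence was read after 30 min at room temperature, with bidirectional fitting against DMSO.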

[6] = CEETOX_H295R_CORTISOL_noMTC: CeeTox H295R High-throughput Steroidogenesis Assay for Cortisol, maximum tolerated concentration (MTC) filtered results only (AID 2283916; active = hit-call score of the fitted dose curve at least 0.9, where 1 is the maximum; inactive = score below 0.9); settings: actives raise or lower the signal
In short: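 H295R adrenal cells were pre-stimulated 48 h with 10 uM forskolin, then exposed 48 h to test chemical in 0.1% DMSO. Medium cortisol was measured by MTBE extraction and HPLC-MS/MS; bidirectional fit versus DMSO, concentrations not MTC-filtered.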

[7] = CEETOX_H295R_CORTIC_noMTC: CeeTox H295R High-throughput Steroidogenesis Assay for Corticosterone (CORTIC), maximum tolerated concentration (MTC) filtered results only (AID 2283917; active = hit-call score of the fitted dose curve at least 0.9, where 1 is the maximum; inactive = score below 0.9); settings: actives raise or lower the signal
In short: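 H295R, 10 uM forskolin prestim 48 h → test chem (0.1% DMSO final) 48 h → media MTBE extraction → HPLC-MS/MS corticosterone. Bidirectional fit vs DMSO baseline; no MTT-based MTC filtering.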

[8] = CEETOX_H295R_DOC_noMTC: CeeTox H295R High-throughput Steroidogenesis Assay for DOC, maximum tolerated concentration (MTC) filtered results only (AID 2283918; active = hit-call score of the fitted dose curve at least 0.9, where 1 is the maximum; inactive = score below 0.9); settings: actives raise or lower the signal
In short: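 H295R cells prestimulated 48 h with 10 uM forskolin, then exposed 48 h to test chemical (0.1% DMSO final). Medium 11-deoxycorticosterone extracted with MTBE, quantified by HPLC-MS/MS; bidirectional fit versus DMSO, concentrations not MTC-filtered.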

[9] = CEETOX_H295R_ESTRADIOL_noMTC: CeeTox H295R High-throughput Steroidogenesis Assay for Estradiol, maximum tolerated concentration (MTC) filtered results only (AID 2283919; active = hit-call score of the fitted dose curve at least 0.9, where 1 is the maximum; inactive = score below 0.9); settings: actives raise or lower the signal
In short: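 H295R human adrenal cells pre-stimulated 48 h with 10 uM forskolin, then exposed 48 h to chemical (0.1% DMSO final). Estradiol in medium measured by HPLC-MS/MS after MTBE extraction and dansyl derivatization; bidirectional fit versus DMSO, concentrations not MTT-filtered.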

[10] = CEETOX_H295R_PROG_noMTC: CeeTox H295R High-throughput Steroidogenesis Assay for Progesterone (PROG), maximum tolerated concentration (MTC) filtered results only (AID 2283920; active = hit-call score of the fitted dose curve at least 0.9, where 1 is the maximum; inactive = score below 0.9); settings: actives raise or lower the signal
In short: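 H295R human adrenal cells were prestimulated 48 h with 10 uM forskolin, then exposed 48 h to test chemical (0.1% DMSO final). Progesterone in medium was quantified by HPLC-MS/MS; bidirectional fitting versus DMSO, concentrations not MTC-filtered.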

[11] = CEETOX_H295R_ESTRONE_noMTC: CeeTox H295R High-throughput Steroidogenesis Assay for Estrone, maximum tolerated concentration (MTC) filtered results only (AID 2283921; active = hit-call score of the fitted dose curve at least 0.9, where 1 is the maximum; inactive = score below 0.9); settings: actives raise or lower the signal
In short: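 H295R cells prestimulated 48 h with 10 uM forskolin, then exposed 48 h to chemical in 0.1% DMSO; medium estrone measured by HPLC-MS/MS after MTBE extraction and dansyl derivatization, fitted bidirectionally versus DMSO without MTT-based MTC filtering.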

THRA (gene 7067) [12] = target: THRA (gene 7067) (UniProt P10827); assay: TOX21_TRA_COA_Antagonist_Followup_ratio: Tox21 Thyroid Hormone Receptor alpha Antagonism through Coactivator Recruitment Follow-Up Assay, Ratio (AID 2283953)
In short: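 520:495 nm emission ratio (excitation 340 nm) reports fluorescein-SRC-2 peptide recruitment to GST-TRα LBD by TR-FRET with Tb anti-GST antibody. Values were normalized to DMSO (0%) and T3 control wells (100%); loss of signal indicated antagonism.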

PGR (gene 5241) [13] = target: PGR (gene 5241) (UniProt P06401); assay: TOX21_PR_BLA_Followup_Antagonist_ratio: Tox21 HEK293 Progesterone Receptor (PR) Antagonism Beta-lactamase Follow-Up Assay, Ratio (AID 2283934)
In short: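 PR-UAS-bla HEK293T cells, 3,000/well in 2% charcoal-stripped FBS, given compound plus 1nM R5020 agonist for 16 hr at 37C. Beta-lactamase FRET substrate 2 hours, ratio cleaved/uncleaved fluorescence; viability by CellTiter-Glo in same wells.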

[14] = TOX21_PR_BLA_Followup_Agonist_viability: Viability Assessment in the Tox21 HEK293 Progesterone Receptor (PR) Agonism Beta-lactamase Follow-Up Assay (AID 2283935);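 also: signal loss means lower viability so actives are cytotoxic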
In short: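 PR-UAS-bla HEK293T cells in 2% charcoal-stripped FBS medium, plated 6 hr before compound addition, exposed 16 hr at 37C. Viability read by CellTiter-Glo ATP luminescence after 30 min at room temperature, in the same wells as the beta-lactamase readout.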

[15] = TOX21_PR_BLA_Followup_Antagonist_viability: Viability Assessment in the Tox21 HEK293 Progesterone Receptor (PR) Antagonism Beta-lactamase Follow-Up Assay (AID 2283936);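 also: hits lower the luminescence signal meaning cytotoxicity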
In short: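 PR-UAS-bla HEK293T cells (3,000/well, 2% charcoal-stripped FBS) given compound plus R5020 agonist, 16 h at 37C. CellTiter-Glo added after bla read, 30 min at room temperature; luminescence loss indicates cytotoxicity.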

PGR (gene 5241) [16] = target: PGR (gene 5241) (UniProt P06401); assay: TOX21_PR_LUC_Followup_Antagonist: Tox21 HEK293 Progesterone Receptor (PR) Antagonism Luciferase Follow-Up Assay (AID 2283938);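 also: curve fitted upward as signal gain over DMSO baseline despite antagonist label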
In short: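 Luminescence from ONE-Glo was measured 30 min after reagent addition, following 16 h exposure of HEK293-PR-A-luc cells (3,000/well, plated 5 h earlier) to DMSO-dissolved compounds at 37C; DMSO served as baseline.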

[17] = TOX21_PR_LUC_Followup_Antagonist_viability: Viability Assessment in the Tox21 HEK293 Progesterone Receptor (PR) Antagonism Luciferase Follow-Up Assay (AID 2283940)
In short: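 HEK293-PR-A-luc cells kept in charcoal-stripped FBS medium were plated 5 h before compound addition, then exposed 16 h at 37C; viability read as cellular ATP by luciferase luminescence, loss of signal indicating cytotoxicity.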

[18] = TOX21_PR_LUC_Followup_Agonist_viability: Viability Assessment in the Tox21 HEK293 Progesterone Receptor (PR) Agonism Luciferase Follow-Up Assay (AID 2283941);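 also: loss of signal means cytotoxicity so actives lower viability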
In short: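 HEK293-PR-A-luc cells, kept in 10% charcoal-stripped FBS medium, were treated with compounds for 16 h at 37C. Viability read as cellular ATP by luciferase-coupled luminescence; loss of signal indicates cytotoxicity.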

[19] = target: T1, Thyroid hormone receptor alpha (Rattus norvegicus) + Thyroid hormone receptor beta (Rattus norvegicus); assay: TOX21_TR_LUC_GH3_Agonist_Followup: Tox21 GH3 Thyroid Hormone Receptor Agonism Luciferase Follow-Up Assay (AID 2283939)
In short: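 Rat GH3 cells (1,500/well) in serum-free assay medium, treated with 15-point series, 92 uM to 5 nM final, for 24 h at 37C. Luciferase via ONE-Glo luminescence; gain of signal fitted against DMSO, T3 positive control.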

PGR (gene 5241) [20] = target: PGR (gene 5241) (UniProt P06401); assay: TOX21_PR_LUC_Followup_Agonist: Tox21 HEK293 Progesterone Receptor (PR) Agonism Luciferase Follow-Up Assay (AID 2283937; active = hit-call score of the fitted dose curve at least 0.9, where 1 is the maximum; inactive = score below 0.9)
In short: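 HEK293-PR-A-luc cells, conditioned 5 days in 10% charcoal-stripped FBS medium, seeded 3,000/well for 5 h, then compound-treated 16 h at 37C. ONE-Glo luminescence read after 30 min at room temperature; gain of signal versus DMSO.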

Sequence of THRB (gene 7068) (P10828 whole entry, looked up, the tested form may be a part): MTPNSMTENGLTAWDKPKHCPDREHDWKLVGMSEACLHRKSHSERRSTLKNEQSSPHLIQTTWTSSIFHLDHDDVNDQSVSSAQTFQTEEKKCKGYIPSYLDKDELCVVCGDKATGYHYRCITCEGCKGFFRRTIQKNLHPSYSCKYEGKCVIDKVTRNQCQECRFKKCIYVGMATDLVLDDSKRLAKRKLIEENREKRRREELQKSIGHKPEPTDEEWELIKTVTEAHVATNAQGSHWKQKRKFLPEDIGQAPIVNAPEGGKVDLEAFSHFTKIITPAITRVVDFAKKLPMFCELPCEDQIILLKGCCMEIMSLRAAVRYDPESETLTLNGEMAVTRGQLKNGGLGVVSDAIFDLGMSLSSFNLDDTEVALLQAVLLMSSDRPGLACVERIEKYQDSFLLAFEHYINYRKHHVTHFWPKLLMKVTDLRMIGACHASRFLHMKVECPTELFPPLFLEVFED
Sequence of THRA (gene 7067) (P10827 whole entry, looked up, the tested form may be a part): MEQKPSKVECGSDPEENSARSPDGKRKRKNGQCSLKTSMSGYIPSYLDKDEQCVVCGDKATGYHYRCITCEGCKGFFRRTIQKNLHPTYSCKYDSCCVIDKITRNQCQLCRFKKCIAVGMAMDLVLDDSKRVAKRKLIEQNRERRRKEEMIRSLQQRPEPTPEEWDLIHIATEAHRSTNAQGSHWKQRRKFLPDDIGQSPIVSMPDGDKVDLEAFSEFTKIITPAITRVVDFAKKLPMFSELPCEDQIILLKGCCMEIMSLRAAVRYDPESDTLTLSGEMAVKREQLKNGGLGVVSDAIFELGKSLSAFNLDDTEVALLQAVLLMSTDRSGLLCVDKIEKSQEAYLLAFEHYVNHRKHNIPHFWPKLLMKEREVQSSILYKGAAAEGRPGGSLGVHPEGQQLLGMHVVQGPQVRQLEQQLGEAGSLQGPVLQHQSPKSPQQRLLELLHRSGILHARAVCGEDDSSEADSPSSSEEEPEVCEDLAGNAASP
Sequence of PGR (gene 5241) (P06401 whole entry, looked up): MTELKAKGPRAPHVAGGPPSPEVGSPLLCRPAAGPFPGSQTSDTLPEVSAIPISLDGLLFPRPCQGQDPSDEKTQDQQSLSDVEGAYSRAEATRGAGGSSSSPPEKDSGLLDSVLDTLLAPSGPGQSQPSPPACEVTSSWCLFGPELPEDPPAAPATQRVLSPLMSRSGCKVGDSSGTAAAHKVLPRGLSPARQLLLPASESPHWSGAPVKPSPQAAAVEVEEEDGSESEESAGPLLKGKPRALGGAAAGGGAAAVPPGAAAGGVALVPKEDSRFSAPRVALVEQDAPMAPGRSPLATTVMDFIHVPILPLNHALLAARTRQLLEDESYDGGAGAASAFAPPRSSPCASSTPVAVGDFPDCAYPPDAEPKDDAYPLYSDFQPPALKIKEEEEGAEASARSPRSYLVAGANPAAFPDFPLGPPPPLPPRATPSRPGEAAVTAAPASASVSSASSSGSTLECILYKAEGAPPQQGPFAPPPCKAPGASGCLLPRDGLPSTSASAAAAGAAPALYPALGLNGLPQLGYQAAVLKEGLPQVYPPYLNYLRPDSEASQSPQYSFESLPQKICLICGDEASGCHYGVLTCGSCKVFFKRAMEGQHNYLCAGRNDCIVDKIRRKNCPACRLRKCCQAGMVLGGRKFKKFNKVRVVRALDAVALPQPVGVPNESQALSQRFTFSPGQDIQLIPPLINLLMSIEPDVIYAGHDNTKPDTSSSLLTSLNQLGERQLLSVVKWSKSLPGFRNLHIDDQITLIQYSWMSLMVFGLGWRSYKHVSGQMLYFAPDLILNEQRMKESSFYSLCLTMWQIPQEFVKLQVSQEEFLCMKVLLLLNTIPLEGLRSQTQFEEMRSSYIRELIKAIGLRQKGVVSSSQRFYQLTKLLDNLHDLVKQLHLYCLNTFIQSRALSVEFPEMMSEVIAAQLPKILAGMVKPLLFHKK
T1 sequence (P63059 whole entry, looked up): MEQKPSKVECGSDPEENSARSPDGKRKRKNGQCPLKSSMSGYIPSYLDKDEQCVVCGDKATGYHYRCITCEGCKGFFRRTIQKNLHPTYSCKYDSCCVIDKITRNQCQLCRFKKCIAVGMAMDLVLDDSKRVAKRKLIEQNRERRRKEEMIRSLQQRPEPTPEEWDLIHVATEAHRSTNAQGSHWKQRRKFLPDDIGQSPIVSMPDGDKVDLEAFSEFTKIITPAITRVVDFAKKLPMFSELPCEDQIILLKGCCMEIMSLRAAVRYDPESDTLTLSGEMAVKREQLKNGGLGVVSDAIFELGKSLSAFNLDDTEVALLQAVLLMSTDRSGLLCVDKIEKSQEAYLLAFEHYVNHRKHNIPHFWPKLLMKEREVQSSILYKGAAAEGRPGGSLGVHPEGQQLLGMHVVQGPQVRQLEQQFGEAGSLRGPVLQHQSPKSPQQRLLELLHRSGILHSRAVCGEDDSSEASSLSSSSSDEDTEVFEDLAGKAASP
T1 sequence (P18113 whole entry, looked up): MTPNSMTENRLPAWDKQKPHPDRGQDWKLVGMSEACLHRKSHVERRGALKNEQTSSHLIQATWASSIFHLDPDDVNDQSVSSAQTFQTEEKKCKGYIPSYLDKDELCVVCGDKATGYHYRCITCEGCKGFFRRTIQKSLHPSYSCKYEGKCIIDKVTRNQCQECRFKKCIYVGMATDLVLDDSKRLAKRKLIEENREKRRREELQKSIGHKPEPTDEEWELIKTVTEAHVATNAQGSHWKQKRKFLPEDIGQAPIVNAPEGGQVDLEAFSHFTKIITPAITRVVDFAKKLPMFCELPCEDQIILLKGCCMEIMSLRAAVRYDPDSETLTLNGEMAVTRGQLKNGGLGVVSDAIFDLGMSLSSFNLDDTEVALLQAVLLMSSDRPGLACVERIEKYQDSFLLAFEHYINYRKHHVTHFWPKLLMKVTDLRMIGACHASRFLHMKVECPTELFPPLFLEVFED

CN(C)c1ccc(C(=O)c2ccc(N(C)C)cc2)cc1
outcome [1]: inactive
AC50 (THRB (gene 7068) [2]): 2.66 µM (active)

Clc1ccc(Cl)c(Cl)c1
outcome (THRA (gene 7067) [3]): inactive
outcome (THRB (gene 7068) [4]): inactive
outcome [5]: inactive

CC(C)COC(=O)c1ccccc1C(=O)OCC(C)C
outcome [6]: inactive
outcome [7]: inactive
outcome [8]: inactive
outcome [9]: inactive
outcome [10]: inactive
outcome [11]: inactive

COC(=O)Nc1nc2ccccc2[nH]1
outcome [1]: inactive
outcome (THRA (gene 7067) [12]): inactive

Clc1ccc(C(c2ccc(Cl)cc2)C(Cl)(Cl)Cl)cc1
AC50 (PGR (gene 5241) [13]): 34.8 µM (active)
AC50 [14]: 84.9 µM (active)
outcome [15]: inactive
AC50 (PGR (gene 5241) [16]): 32.5 µM (active)
outcome [17]: inactive
outcome [18]: inactive

Cc1ccc(N)cc1
outcome [19]: inactive
outcome (THRA (gene 7067) [3]): inactive
outcome (THRB (gene 7068) [4]): inactive
outcome [5]: inactive

CCCCCOC(=O)c1ccccc1C(=O)OCCCCC
outcome [6]: inactive
outcome [7]: inactive
outcome [8]: inactive
outcome [9]: inactive
outcome [10]: inactive
outcome [11]: inactive

O=[N+]([O-])c1ccc(Oc2ccc(Cl)cc2Cl)cc1
AC50 (PGR (gene 5241) [13]): 20.6 µM (active)
outcome [14]: inactive
outcome (PGR (gene 5241) [16]): inactive
outcome [17]: inactive
outcome [18]: inactive

Brc1ccc(Oc2ccccc2)cc1
outcome [6]: inactive
outcome [7]: inactive
outcome [10]: inactive

ClC1=C(Cl)[C@]2(Cl)[C@H]3[C@H]([C@@H]4C=C[C@H]3C4)[C@@]1(Cl)C2(Cl)Cl
AC50 (PGR (gene 5241) [13]): 46.1 µM (active)
AC50 [14]: 62.6 µM (active)
outcome [15]: inactive
AC50 (PGR (gene 5241) [16]): 46.1 µM (active)

Clc1ccc(C(c2ccc(Cl)cc2)C(Cl)Cl)cc1
AC50 (PGR (gene 5241) [13]): 31.5 µM (active)
outcome [14]: inactive
outcome [15]: inactive
AC50 (PGR (gene 5241) [16]): 33.8 µM (active)

C[C@]12C=CC3=C4CCC(=O)C=C4CC[C@H]3[C@@H]1CC[C@@H]2O
outcome (PGR (gene 5241) [13]): inactive
outcome [14]: inactive
outcome [15]: inactive
AC50 (PGR (gene 5241) [20]): 0.00268 µM (active)
outcome (PGR (gene 5241) [16]): inactive
outcome [17]: inactive
outcome [18]: inactive

CCCCOC(=O)c1ccccc1C(=O)OCc1ccccc1
outcome [6]: inactive
outcome [7]: inactive
outcome [8]: inactive
outcome [10]: inactive
outcome (PGR (gene 5241) [13]): inactive
outcome [14]: inactive
outcome [15]: inactive
outcome (PGR (gene 5241) [16]): inactive
outcome [17]: inactive
outcome [18]: inactive

C=CCc1ccc2c(c1)OCO2
outcome [6]: inactive
outcome [7]: inactive
outcome [8]: inactive
outcome [10]: inactive
